Screens from PubChem BioAssay.
In the library only some 6.8% were active in any assay of this set; here they are far more common.
Pf Dd2 inh: inhibitors of Plasmodium falciparum Dd2 growth; activity change, % at 10 µM; P. falciparum Dd2 growth, SYBR Green, 72 h; stronger effect = lower value; 94,000 compounds, 2.3% hits; in the data active means activity change below about -80%; inconclusive means no clear call, values can overlap the other calls
T cruzi growth-1: inhibitors of T. cruzi proliferation; T. cruzi beta-gal in NIH3T3, GalScreen luminescence, 90 h; inhibition, % at 8.34 µM; 77,000 compounds, 5.9% hits;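 active means mean inhibition above about 93%, with at least 55% of replicates each passing it, limit read from the data, passing the limit was not always enough; inconclusive means only one of those two conditions holds; inactive means neither condition holds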
C diff growth: blocks growth of Clostridium difficile; Clostridium difficile clinical isolate growth, OD600, 24 h; stronger effect = lower value; growth activity, negative = inhibition, % at 16 µg/mL (by protocol); 86,000 compounds, 0.25% hits;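 active means mean growth activity at or below -80% and every replicate also at or below -80%; inconclusive means mean at or below -80% but some replicate above -80%; inactive means mean growth activity above -80%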
T cruzi growth-2: inhibitors of T. cruzi proliferation. shares compounds with T cruzi growth-1. T. cruzi beta-gal in NIH3T3, GalScreen luminescence, 90 h. inhibition, % at 8.35 µM. 5,600 compounds, 72% hits. AID 651739;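 active means mean replicate inhibition above about 95% and at least 55% of replicates individually reaching it, limit read from the data; inconclusive means only one of the two criteria is met; inactive means neither criterion is met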
T cruzi growth-3: blocks T. cruzi growth in NIH3T3 host cells | AID 651740 | T. cruzi beta-gal in NIH3T3, GalScreen luminescence, 90 h | shares compounds with T cruzi growth-1 | inhibition, % at 2.09 µM | 5,600 compounds, 21% hits;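 active means mean inhibition above about 95%, with at least 55% of replicates also reaching it, limit read from the data; inconclusive means meets just one of the two conditions; inactive means meets neither condition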
NIH3T3 tox: cytotoxicity in mouse NIH/3T3 fibroblasts; shares compounds with T cruzi growth-1; NIH/3T3 viability, CellTiter-Glo ATP luminescence, 90 h; cytotoxicity (signal decrease), % at 8.35 µM; 5,600 compounds, 14% hits; AID 651742;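 active means mean signal decrease across replicates above about 35% based on untreated-well scatter, with enough replicates individually passing, limit read from the data; inconclusive means no rule stated though some were filed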
3T3 cytotox 2: cytotoxicity in mouse NIH/3T3 fibroblasts; NIH/3T3 viability, CellTiter-Glo ATP luminescence, 90 h; AID 651744; 5,600 compounds, 56% hits; inhibition, % at 24.9 µM; shares compounds with T cruzi growth-1;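 active means mean loss of cell viability signal at or above a set limit, and enough replicates individually reaching it; inconclusive means meets only the mean limit or only the replicate share; inactive means meets neither condition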
Each line names hits and unclear results; the compound was inactive in the other large screens (follow-up assays come after a bar, where shown); ! = not confirmed by another sample.

Cc1noc(C)c1NC(=O)N(C)C[C@H]1Oc2ncc(C#CCN(C)C)cc2C(=O)N([C@H](C)CO)C[C@H]1C	none
C[C@H]1CN([C@@H](C)CO)C(=O)Cc2cc(NC(=O)c3ccncc3)ccc2O[C@H]1CN(C)Cc1ccc(Oc2ccccc2)cc1	T cruzi growth-1 97 | T cruzi growth-2 98 | T cruzi growth-3 inactive | NIH3T3 tox inactive | 3T3 cytotox 2 104
COc1ccccc1-c1ccc([C@H]2[C@@H](CO)N(C(C)=O)C23CN(C(C)=O)C3)cc1	none (no result: T cruzi growth-1)
C[C@H](CO)N1C[C@H](C)[C@H](CN(C)C(=O)CC2CC2)Oc2cc(C#CCC3CCCC3)ccc2S1(=O)=O	T cruzi growth-1 121 | T cruzi growth-2 99 | T cruzi growth-3 inactive | NIH3T3 tox inactive | 3T3 cytotox 2 104
C[C@H](CO)N1C[C@H](C)[C@@H](CN(C)S(=O)(=O)c2ccccc2)OCCCC[C@H](C)Oc2ccc(NC(=O)Nc3ccc(C(F)(F)F)cc3)cc2C1=O	none
C[C@H](CO)N1C[C@H](C)[C@H](CN(C)C(=O)NC2CCCC2)Oc2ncc(C#CC3CCCCC3)cc2C1=O	none
C[C@@H](NC(=O)[C@@H]1N[C@@H]2c3ccc(-c4ccncc4)c(=O)n3C[C@@H]2[C@H]1CO)c1ccccc1	none
COc1ccc(S(=O)(=O)Nc2ccc3c(c2)C(=O)N([C@@H](C)CO)C[C@@H](C)[C@@H](CN(C)S(=O)(=O)c2ccccc2)OCCCC[C@@H](C)O3)cc1	none (no result: T cruzi growth-1)
C[C@@H]1CN([C@@H](C)CO)C(=O)c2cc(NC(=O)Nc3ccc4c(c3)OCO4)ccc2O[C@H]1CN(C)Cc1ccc(C(=O)Nc2ccccc2N)cc1	none (no result: T cruzi growth-1)
N#C[C@H]1[C@@H](c2ccc(-c3cccc(F)c3)cc2)[C@@H](CO)N1c1nc(-c2ccccc2)cs1	none
COc1ccc(NC(=O)Nc2ccc3c(c2)C(=O)N([C@@H](C)CO)C[C@@H](C)[C@@H](CN(C)C(=O)Nc2ccc(OC)cc2)OCCCC[C@@H](C)O3)cc1	none (no result: C diff growth)
CCC(=O)N1CC(=O)N2[C@H](CO)[C@H](c3ccc(C#CCc4ccccc4)cc3)[C@H]2C1	none (no result: T cruzi growth-1)
C[C@@H]1CN([C@@H](C)CO)C(=O)Cc2cc(NC(=O)CCC(F)(F)F)ccc2O[C@@H]1CN(C)C(=O)Nc1ccc(F)cc1	none
Cc1ccc(S(=O)(=O)N(C)C[C@H]2OCCCC[C@H](C)Oc3ccc(NC(=O)NC4CCCCC4)cc3C(=O)N([C@H](C)CO)C[C@@H]2C)cc1	T cruzi growth-1 112 | T cruzi growth-2 109 | T cruzi growth-3 inactive | NIH3T3 tox inactive | 3T3 cytotox 2 inactive
COCCNC(=O)C[C@@H]1CC[C@H](NC(=O)NC2CCCC2)[C@H](CO)O1	none (no result: T cruzi growth-1)
COc1ccc(NC(=O)Nc2ccc3c(c2)C(=O)N([C@@H](C)CO)C[C@@H](C)[C@@H](CN(C)C(=O)Nc2ccc(OC)cc2)OCCCC[C@H](C)O3)cc1	none (no result: C diff growth)
CC1C=NC(S(=O)(=O)N2CC[C@H]3[C@@H](CO)N(C)c4ccc(-c5cccc(F)c5)cc4[C@H]32)=N1 (stereo partly drawn)	none
CN1C(=O)c2cc(NC(=O)c3ccc(F)c(F)c3)ccc2OC[C@H]2O[C@@H](CC(=O)N[C@H]3CCN(Cc4ccccc4)C3)CC[C@@H]21	none (no result: Pf Dd2 inh)
OC[C@H]1[C@H](c2ccc(C#Cc3ccccc3)cc2)[C@@H]2CN(CC3CCOCC3)CCCCN12	T cruzi growth-1 inconclusive | T cruzi growth-2 106 | T cruzi growth-3 inactive | NIH3T3 tox inactive | 3T3 cytotox 2 106
O=C(c1cnccn1)N1CC(=O)N2[C@H](C1)[C@H](c1ccc(C#CC3CCCC3)cc1)[C@@H]2CO	none (no result: T cruzi growth-1)
C[C@@H]1CN([C@H](C)CO)C(=O)c2cccc(NC(=O)Nc3ccccc3)c2O[C@H]1CN(C)Cc1ccc(C(=O)Nc2ccccc2N)cc1	none
C[C@@H]1CN([C@H](C)CO)C(=O)c2cc(/C=C/c3ccccc3)cnc2O[C@H]1CN(C)Cc1ccncc1	T cruzi growth-1 113 | T cruzi growth-2 105 | T cruzi growth-3 inactive | NIH3T3 tox inactive | 3T3 cytotox 2 30
CCCC#Cc1ccc2c(c1)[C@@H]1[C@@H](CCN1S(=O)(=O)c1ccccc1F)[C@@H](CO)N2	none (no result: T cruzi growth-1)
C[C@H](CO)N1C[C@H](C)[C@H](CN(C)C)Oc2ccc(NC(=O)NC3CCCCC3)cc2C1=O	none
C[C@H](CO)N1C[C@H](C)[C@H](CN(C)Cc2ccc(Oc3ccccc3)cc2)Oc2c(NC(=O)Nc3ccc(F)cc3)cccc2C1=O	none (no result: C diff growth)
Cc1noc(C)c1S(=O)(=O)Nc1ccc2c(c1)CC(=O)N([C@H](C)CO)C[C@H](C)[C@H](CN(C)C(=O)Nc1ccc3c(c1)OCO3)O2	none
COc1ccc(S(=O)(=O)N(C)C[C@H]2OCCCC[C@@H](C)Oc3ccc(NC(=O)C4CCCCC4)cc3C(=O)N([C@@H](C)CO)C[C@H]2C)cc1	none
C[C@@H]1CN([C@@H](C)CO)C(=O)c2c(c3ccccc3n2C)-c2ccccc2CO[C@H]1CN(C)S(=O)(=O)c1ccccc1	none (no result: C diff growth)
COc1ccc(S(=O)(=O)N(C)C[C@H]2Oc3cc(C#CC4CCCC4)ccc3S(=O)(=O)N([C@H](C)CO)C[C@@H]2C)cc1	none
COc1ccc(NC(=O)Nc2ccc3c(c2)CC(=O)N([C@@H](C)CO)C[C@H](C)[C@@H](CN(C)C(=O)Nc2ccc(OC)cc2)O3)cc1	none
COc1ccc(NC(=O)N(C)C[C@@H]2OCCCC[C@@H](C)Oc3ccc(NC(=O)Nc4ccc(C(F)(F)F)cc4)cc3C(=O)N([C@@H](C)CO)C[C@H]2C)cc1	none
C[C@H](CO)N1C[C@H](C)[C@@H](CN(C)C(=O)Nc2cccc3ccccc23)OCCCC[C@H](C)Oc2ccc(NC(=O)Nc3cccc4ccccc34)cc2C1=O	none (no result: C diff growth)
C[C@H]1CN([C@@H](C)CO)S(=O)(=O)c2ccc(-c3ccccc3F)cc2O[C@@H]1CN(C)Cc1cccnc1	T cruzi growth-1 105 | T cruzi growth-2 107 | T cruzi growth-3 104 | NIH3T3 tox 36 | 3T3 cytotox 2 100
C[C@@H]1CCCCO[C@@H](CN(C)CC2CC2)[C@H](C)CN([C@@H](C)CO)C(=O)c2cc(NC(=O)Nc3cccc4ccccc34)ccc2O1	none
CC(C)NC(=O)N(C)C[C@@H]1OCCCC[C@H](C)Oc2ccc(NC(=O)c3ccncc3)cc2C(=O)N([C@H](C)CO)C[C@@H]1C	none
CC(C)C#Cc1cnc2c(c1)C(=O)N([C@H](C)CO)C[C@H](C)[C@H](CN(C)C(=O)Nc1ccccc1)O2	none (no result: Pf Dd2 inh)
CC(C)CC#Cc1ccc2c(c1)O[C@H](CN(C)C(=O)Nc1ccccc1)[C@@H](C)CN([C@H](C)CO)S2(=O)=O	T cruzi growth-1 117! | T cruzi growth-2 107 | T cruzi growth-3 inactive | NIH3T3 tox inactive | 3T3 cytotox 2 inconclusive
CC(=O)N1CCCCN2[C@H](CO)[C@H](c3ccc(-c4ccncc4)cc3)[C@H]2C1	none
COc1ccc(S(=O)(=O)N(C)C[C@H]2Oc3cc(C#CC4CCCC4)ccc3S(=O)(=O)N([C@@H](C)CO)C[C@H]2C)cc1	none
